Experimental data published in PubChem BioAssay (Tox21).
Where “and” joins values, the source holds several entries; their conditions need not be identical. Equal entries are not always repeated. Inconclusive results are not listed. A call without a number means that no potency is given here. Calls of active or inactive are those of the source. Calls come from the whole dose curve.

Test: qHTS assay for small molecule agonists of the p53 signaling pathway (AID 651631); note: nearly all actives have a fitted effect of over 15% in size
Conditions: HCT-116 p53RE-bla reporter, beta-lactamase FRET ratio, 16 h; series mostly up to 73.3 µM
Text: U.S. Tox21 Program National Center for Advancing Translational Sciences [NCATS] NIH Chemical Genomics Center [NCGC] U.S. Environmental Protection Agency [EPA] National Institutes of Environmental Health Sciences [NIEHS] National Toxicology Program [NTP] U.S. Food and Drug Administration [FDA] Tox21 Assay Overview: p53, a tumor suppressor protein, is activated following cellular insult, including DNA damage and other cellular stresses. The activation of p53 regulates cell fate by inducing DNA repair, cell cycle arrest, apoptosis, or cellular senescence. The activation of p53, therefore, is a good indicator of DNA damage and other cellular stresses. The CellSensor p53RE-bla HCT-116 cell line (Invitrogen) contains a stably integrated beta-lactamase reporter gene under control of the p53 response elements. The activation of the reporter gene under culture conditions can be detected by fluorescence intensity. This cell line was used to screen the Tox21 compound library in a 1536-well plate format and to identify agonists that activate the p53 signaling pathway.
Tox21 Assay Protocol Summary: The p53RE-bla cells were dispensed at 4,000 cells/5 ul/well in 1536-well black wall/clear bottom plates using a Multidrop dispenser. After the assay plates were incubated at a 37 C/5% CO2 incubator for 5 hours, 23 nL of compounds dissolved in DMSO, positive controls or DMSO only was transferred to the assay plate by a pin tool. The plates were incubated at 37 C for 16 hours. After 1 uL of LiveBLAzerTM B/G FRET substrate was added using a Flying Reagent Dispenser, the plates were incubated at room temperature for 2 hours, and fluorescence intensity was measured by an Envision plate reader.
Potency is the fitted concentration of half-maximal effect.

SMILES | Potency
C1CN(SSN2CCOCC2)CCO1 | inactive
CCCCCC1C(=O)CCC1CC(=O)OC (stereo not given) | inactive
CC(C)[N+](C)(CCOC(=O)C1c2ccccc2Oc2ccccc21)C(C)C | inactive
C=C1C[C@H]2[C@@H]3C=C(C)C4=CC(=O)CC[C@]4(C)[C@H]3CC[C@]2(C)[C@@]1(OC(C)=O)C(C)=O | inactive
[O-]/[N+](=N\O)c1ccccc1 | inactive
C=CCOC(=O)C(=C)C | inactive
CCCCCCCCCCC(CO)CCCCCCCC (stereo not given) | inactive
CCCCCC=O | inactive
C=CC(=O)OCCCC | inactive
CC1(C)OC(=O)NC1=O | inactive
c1ccc2c(c1)[nH]c1ccccc12 | inactive
COCCOCCOCCO | inactive
Nc1ccc(O)c(N)c1 | inactive
Cc1ccc(S(=O)(=O)O)cc1C | inactive
Oc1c(Cl)ccc(Cl)c1Cl | inactive
CNC[C@H](O)c1ccc(O)c(O)c1 | inactive
CC(=O)Oc1c(C)c(C)c2c(c1C)CC[C@@](C)(CCC[C@H](C)CCC[C@H](C)CCCC(C)C)O2 | inactive
Nc1ccc(N)c(Cl)c1 | inactive
O=C(O)CCCCCCCCCCCC(=O)O | inactive
CCCCCCCC/C=C\CCCCCCCC(=O)O | inactive

SMILES | Potency
COc1cc([C@H]2Oc3cc([C@H]4Oc5cc(O)cc(O)c5C(=O)[C@@H]4O)ccc3O[C@@H]2CO)ccc1O | inactive
C=CCCCCCCCCCC | inactive
C1COCCN1 | inactive
Nc1cc(Cl)c(N)c(Cl)c1 | inactive
CC(C)[C@@H]1CC[C@@H](C)CC1=O | inactive
CC(=O)OC(C)C | inactive
Nc1ccc2c(O)cc(S(=O)(=O)O)cc2c1 | 4.86 µM (active) and 2.43 µM (active)
CC(C)(Oc1ccc(Cl)cc1)C(=O)O | inactive
NCCN | inactive
C=C[Si](OCCOC)(OCCOC)OCCOC | inactive
CCc1cccc2c3c([nH]c12)C(CC)(CC(=O)O)OCC3 (stereo not given) | inactive
C[C@]12C=CC(=O)C=C1CC[C@H]1[C@@H]3C[C@@H](O)[C@](O)(C(=O)CO)[C@@]3(C)C[C@H](O)[C@@]12F | inactive
CN1CCOCC1 | inactive
CCCCCCCCCCCCO | inactive
Nc1cc([N+](=O)[O-])ccc1C(=O)O | inactive
NCCOCCO | inactive
Clc1ccc(Sc2cc(Cl)c(Cl)cc2Cl)cc1 | inactive
CN(C)C | inactive
Cc1ccc2c(c1)C(=O)OC2=O | inactive
Cc1ccc(S(=O)(=O)NCl)cc1 | inactive
